# Data taken from ChEMBL document CHEMBL3988442, “University of Dundee, Small-Polar-MMV Screening Library” (2021).
# Screen size: about 48,000 compounds; about 13,000 (27%) showed an effect of 50% or more. The list shows a part of the results.
# Test system: Wolbachia pipientis
# Test: Anti-Wolbachia Cell-Based Screen
# Format: functional
# Set-up: scale not given: in the data most compounds retested in dose-response had high values
# Details: 5 µM
row,Structure (SMILES),Percent Effect [%]
1,N#Cc1cccc(C(=O)N2CCC(Nc3cccnn3)CC2)c1,94.09
2,Cn1ccnc1C(=O)N1CCCC1c1ccc(C(=O)N2CCOCC2)s1 (stereo not drawn),-4.877
3,c1ccc(-c2cc(CN3CCC(c4ccn[nH]4)CC3)on2)cc1,-18.74
4,Cc1nc(CN2CCOC(Cn3cccn3)C2)nc2ccccc12 (stereo not drawn),103.8
5,Cc1ccc(CN(Cc2ccccn2)C(=O)[C@H]2CC[C@@H](N)C2)s1,-33.4
6,CCn1cnnc1CN(C)Cc1c[nH]nc1-c1ccc(F)cc1,6.499
7,CCN(C)S(=O)(=O)N1C[C@@H]2CC[C@H](C1)N(Cc1cscn1)C2=O,-57.82
8,COc1cc(C)cc(C(C(=O)O)N(C)Cc2cnn(C)c2)c1OC (stereo not drawn),-13.95
9,Cc1c(C(=O)NC2(C#N)CCSC2)cnn1-c1ccccc1Cl (stereo not drawn),-17.58
10,COc1ccccc1OCC(=O)NS(=O)(=O)c1cc(F)ccc1F,-8.021
11,CSCc1noc(C2CCC(=O)N(CCCN3CCCC3=O)C2)n1 (stereo not drawn),-15.49
12,O=C(Cc1csc(-c2nnc[nH]2)n1)N1CCCC1Cn1cccn1 (stereo not drawn),1.097
13,Cn1cccc1C(=O)N1CCC2(CCCN2c2ncccn2)CC1.O=C(O)C(F)(F)F,1.069
14,Cc1nc(CNC2(C(=O)OC(C)(C)C)CCCC2)oc1C,-20.11
15,CN(CCOCC1CC1)C(=O)Cn1cccc(C(F)(F)F)c1=O,10.84
16,CCN1CCCC(CN2CCn3nc(CNC(=O)N(C)C)cc3C2)C1 (stereo not drawn),11.32
17,CCCc1cc(NCCn2cccn2)n2nccc2n1,-0.5952
18,O=C(NCc1cnn(-c2ccc(F)cc2F)c1)C1CCCO1 (stereo not drawn),2.744
19,O=C(Nc1ccccc1C(=O)N1CCCC1)NC1CCOCC1,-1.242
20,Cn1cc(CN2CCC3(CC2)CC(=O)Nc2ccccc23)cn1,-46.12
21,CCn1nc(C)cc1C(=O)N1CCCN(CCCc2ccccc2)CC1,0.5946
22,O=C(Nc1cnc2n1CCCC2)c1cccc(NC(=O)C2CCCC2)c1,10.86
23,Cn1cccc1C(O)CNS(=O)(=O)Cc1ccccc1 (stereo not drawn),-5.113

row,Structure (SMILES),Percent Effect [%]
1,CC(C)c1cc(CSCCC(=O)O)no1,33.59
2,CC(Cn1cncn1)NC(=O)NCC(C)(C)Cc1ccccc1 (stereo not drawn),-14.88
3,CCS(=O)(=O)N1CCc2nc(N3CCOCC3)nc(N(C)C)c2CC1,-7.887
4,CCOC1COC2(CCN(c3cccc(C)n3)CC2)C1.O=C(O)C(F)(F)F (stereo not drawn),89.3
5,CCn1cc(NC(=O)NCC(c2cccc(F)c2)N(C)C)cn1 (stereo not drawn),0.3988
6,Cn1cc(C(=O)N2CCC(Cc3nccs3)CC2)cn1,0.6928
7,Cc1cccc(Oc2nccnc2C2CCN(C(=O)C(C)(C)N)CC2)c1,110.7
8,O=C1NCCN(Cc2ccccc2)C1CC(=O)N1CCc2n[nH]cc2C1 (stereo not drawn),-21.59
9,c1cnc(N2CCC(C3CCN(CCCn4cccn4)C3)CC2)nc1 (stereo not drawn),5.409
10,Cc1cc(F)ccc1NC(=O)Cn1cc(C(=O)O)ccc1=O,-9.145
11,CCn1nc(C)c(CN(CCOC)C(=O)c2cnc(C)nc2O)c1C,-5.757
12,CC(C)(C)c1nnc(CN2CCn3c(nnc3C3CC3)C2)o1,-1.017
13,CNC(=O)c1cnn2c(C3CCCN3)ccnc12 (stereo not drawn),113.8
14,Cc1cccc(C(C(=O)N2CC(c3cccnc3)C2)N(C)C)c1 (stereo not drawn),-9.21
15,Cc1nc(N2CCN(C)CC2)ncc1C(=O)N1CCCCCC1,100.3
16,CN(c1ccc(-c2nc(C3CC3)no2)cn1)C1CCOCC1,5.539
17,CC(=O)Nc1cccc(CNC(=O)N(C)Cc2ccccc2)c1,-8.333
18,CCN(CC1CCOC1)C(=O)c1ccc(COc2ccccc2C#N)o1 (stereo not drawn),0.9785
19,NC(=O)CCC1CCCN(c2ccc3c(Cl)ccnc3c2F)C1 (stereo not drawn),-4.467
20,CC1CCCN(Cc2ccc(CNC(=O)NCc3ccncc3)cc2)C1 (stereo not drawn),-7.368
21,Cc1nc(C2(O)CCCNCC2)sc1CCOc1ccc(Cl)cc1.Cl (stereo not drawn),-4.713
22,O=C(O)c1cccc(N2C[C@H](NC(=O)C3CCOCC3)[C@@H](C3CC3)C2)n1,-12.83
23,CC(C)NC(=O)N1CC(=O)c2sc(NC3CCCCC3)nc2C1,121.6

row,Structure (SMILES),Percent Effect [%]
1,CCc1nc2n(n1)CC(NCc1ncc(-c3ccccc3)o1)CC2 (stereo not drawn),-4.969
2,CC(C)OC(=O)NCc1ccc(NCc2cnn(C(C)(C)C)c2)cc1,104.7
3,O=C(NC1CCNCC1)C1(N2CCCCC2)Cc2ccccc2C1,123.6
4,CCOCC(=O)NCCc1nc(C)cc(C(F)(F)F)n1,110.5
5,COc1ccc(Cl)cc1NCC(=O)NCCNc1cnccn1,7.849
6,Cc1nccn1-c1ccc(NC(=O)C2CCCN2Cc2c[nH]cn2)cc1 (stereo not drawn),1.287
7,O=C(Cc1ccc(O)c(F)c1)N1CCC2(CCNCC2)CC1,3.875
8,CCCN1Cc2cc(Br)ccc2OCC1=O,11.44
9,Cc1c(-c2cccs2)nn2c(O)c3c(nc12)CN(C(=O)C1CC1)C3,98.04
10,CCCN1CCC(c2nc3ccc(-c4ccccc4)cn3n2)CC1.O=C(O)C(F)(F)F,132.6
11,CC(Nc1ccc(CC(=O)N(C)C)cc1)C(=O)N(C)CCC#N (stereo not drawn),3.748
12,CC(=O)N1CCCC1c1cc(N2CCN(C3CCCC3)CC2)cc(C)n1 (stereo not drawn),1.456
13,CCc1cc(N2C[C@H](C3CC3)[C@@H](N)C2)nc(N2CCCC2)n1,13.06
14,Cn1nccc1C(=O)NCCN1CCC(O)(c2ccc(F)cc2)CC1,137.8
15,c1csc(N2CCCN(c3ncnc4sccc34)CC2)n1,165.2
16,Cc1ccc(C2(O)CCN(C(=O)CCn3c(C)cccc3=O)CC2)nc1,106.7
17,Cc1cc(S(=O)(=O)N2CCC(N3CCC(O)C3)CC2)c(Cl)cc1Cl (stereo not drawn),-12.47
18,Cc1ccc2cc(CN(C)Cc3ccccn3)c(=O)[nH]c2c1,3.618
19,COc1ccccc1CNC(=O)N1CCCC(NS(C)(=O)=O)C1 (stereo not drawn),10.46
20,O=S(=O)(N(Cc1ccccn1)C1CC1)N1CCCC1c1ccco1 (stereo not drawn),17.98
21,CCOC(=O)CNC(=O)N1CCN(c2ncccn2)CC1,-13.49
22,CCC(CCN)n1ccc(C(F)(F)F)n1 (stereo not drawn),101
